Results taken from PubChem BioAssay.
Calls of active or inactive are those of the source. The rule behind the calls is not given here.

The molecules below were run against Protein kinase 7 (PK7), Plasmodium falciparum 3D7 (PF3D7_0213400) (UniProt Q7YTF7) (assay: inhibition of Plasmodium PK7 catalytic activity – biochemical, TCAMS antimalarial set, Kinase-Glo luminescence (AID 1159587)). Conditions: recombinant PfPK7, Kinase-Glo ATP depletion luminescence.
Chain of Protein kinase 7 (PK7), Plasmodium falciparum 3D7 (PF3D7_0213400) (Q7YTF7 1-343): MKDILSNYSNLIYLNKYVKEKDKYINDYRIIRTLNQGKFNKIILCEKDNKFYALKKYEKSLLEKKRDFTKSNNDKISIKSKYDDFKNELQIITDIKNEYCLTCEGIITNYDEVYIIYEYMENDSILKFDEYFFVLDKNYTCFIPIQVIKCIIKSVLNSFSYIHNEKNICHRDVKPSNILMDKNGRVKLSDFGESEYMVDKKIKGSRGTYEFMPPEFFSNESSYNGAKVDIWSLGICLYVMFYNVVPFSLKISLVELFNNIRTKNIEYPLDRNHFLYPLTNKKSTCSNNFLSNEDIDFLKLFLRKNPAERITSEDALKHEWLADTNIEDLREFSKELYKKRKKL

Structure (SMILES)	outcome
Cc1cc(C2CCN(CCCCNC(=O)c3ccc(NC(=O)c4ccc(Cl)cc4)cc3)CC2)c(C)cc1OCc1cccnc1	inactive
CN1CCCN(Cc2ccc(-c3cccc(NC(=O)c4ccc(F)cc4)c3)cc2)CC1	inactive
CCCS(=O)(=O)N1CCC(CO)(Cc2ccccc2C(F)(F)F)CC1	inactive
Oc1ccc(CCNc2nc(NCCCOc3ccccc3-c3ccc(F)cc3)nc(N3CCNCC3)n2)cc1	inactive
O=C(Nc1cccc(-c2cccc(-c3nc4ccccc4[nH]3)c2)c1)N[C@@H]1C[C@H]1c1ccccc1	inactive
O=C(Nc1ccc(-c2cccc(-c3nc4ccc(C(F)(F)F)cc4[nH]3)c2)cc1)c1cccnc1	inactive
COc1ccc(Cl)cc1S(=O)(=O)Nc1cccc(CCN2CCC(N3CCCCC3)CC2)c1	inactive
COc1ccc(-n2ccnc2SCC(=O)Nc2cc(C)ccc2C)c(OC)c1	inactive
O=S(=O)(NCCN1CCCC1)c1cccc(-c2ccccc2CNC2Cc3ccccc3C2)c1	inactive
CCOC(=O)C(C)(C)Oc1ccc(C(=C2CC(C)(C)CC(C)(C)C2)c2ccc(O)cc2)cc1	inactive
Cc1nc(-c2ccc(-c3ccc(NC(=O)c4coc5ccc(N6C[C@@H](C)N[C@@H](C)C6)cc45)cc3)c(C)c2)no1	inactive
c1ccc(Oc2ccc(Nc3ccnc4cc(-c5ccc(CN6CCOCC6)o5)ccc34)cc2)nc1	inactive
COc1ccc2nc(C)cc(NN=Cc3ccccc3Cl)c2c1	inactive
COc1ccc2nccc([C@@H](O)CN3CCC(NCc4ccc5nnsc5c4)CC3)c2c1	inactive
CC(C)(C)C1CCc2nc(N)nc(N)c2C1 (stereo not given)	inactive
CCN(CC)C(=NCCCCCCN=C(NC(N)=NCc1cccc(Cl)c1)N(CC)CC)NC(N)=NCc1cccc(Cl)c1	inactive
O=C(NC1CC1)c1cnc(N2CCCC(c3ccccc3)C2)c(Cl)c1 (stereo not given)	inactive
Cc1cc(NCCC(=O)NCCc2ccccc2)nc(NCCc2ccc(F)cc2)n1	inactive
CC1(CCc2ccccc2)N=C(N)N=C(N)C1c1ccc(Cl)c(Cl)c1 (stereo not given)	inactive
Cn1nccc1C(=O)NCCNCc1ccc(-c2ccc(-c3nc4ccc(C(F)(F)F)cc4[nH]3)cc2)cc1	inactive

Structure (SMILES)	outcome
O=C(Nc1ccc(CN2CCN(S(=O)(=O)c3ccc(Cl)s3)CC2)cc1)c1cccs1	inactive
CS(=O)(=O)c1ccc(CNCc2cccc(-c3cccc(-c4nc5ccc(F)cc5[nH]4)c3)c2)cc1	inactive
O=C(Cc1cnc[nH]1)Nc1ccc(-c2cccc(-c3nc4ccc(F)cc4[nH]3)c2)cc1	inactive
CC(C)(C)OC(=O)N(Cc1cc(-n2nnnc2C(F)(F)F)ccc1O)[C@H]1CCCN(C(=O)OC(C)(C)C)[C@H]1c1ccccc1	inactive
Cc1ccc(NCc2cccc(F)c2)cc1S(=O)(=O)N[C@@H]1CCN(C#N)C1	inactive
Fc1ccc2ncc(Cl)c(CCN3CCC(NCc4cc5c(cn4)OCCO5)CC3)c2c1	inactive
O=C(NCC1CCN(Cc2ccc(F)cc2)C1)c1cc(-c2cccc(C(F)(F)F)c2)cs1 (stereo not given)	inactive
CN(C)CCOc1cc(NC(=O)Nc2ccc(-c3ccncc3)c(C(F)(F)F)c2)ccc1Cl	inactive
CCCCCCCc1ccc(-c2c(C)[nH]c(C)c(Cl)c2=O)cn1	inactive
COc1ccc(CNCc2ccc(F)cc2)cc1-c1ccc(OC)c(S(=O)(=O)NCCN2CCCC2)c1	inactive
c1ccc(COc2ccc(C3CCCCC3)cc2)nc1	inactive
O=C(Nc1cccc(-c2ccc(-c3nc4ccc(F)cc4[nH]3)cc2)c1)c1cccnc1	inactive
O=C(Cn1cc(C=C2SC(=NC3CCCC3)N(C3CCCC3)C2=O)c2ccccc21)N1CCCC1	inactive
O=C(/C=C/c1ccc(Cl)c(Cl)c1)NC1CCN(CCCNC(=O)c2cccc(Cl)c2)CC1	inactive
CCNc1cc(C(=O)N[C@@H](Cc2ccccc2)[C@H](O)CNCCc2ccccc2)cc(N2CCCC2=O)c1	inactive
CC(CCc1ccccc1)NCC(O)c1ccc2c(c1)S(=O)(=O)c1ccccc1N2 (stereo not given)	inactive
Cc1cc(OCc2ccncc2)cc2c1C(=O)CC(C)(C)O2	inactive
COc1ccc2ncc(F)c(CCN3CC[C@H](NCc4cc5c(s4)CCCN5)[C@H](O)C3)c2n1	inactive
CNCCNCc1ccc(-c2cccc(-c3nc4ccc(C(F)(F)F)cc4[nH]3)c2)cc1	inactive
CN1CCC(C(=O)Nc2cccc(-c3ccc(-c4nc5ccc(C(F)(F)F)cc5[nH]4)s3)c2)CC1	inactive
